For some of these results: Measured potencies and affinities stand elsewhere.

What all share (parameters): scale not given: direction of the effect not stated beside the values
Test [1] concerns the target Protein translocase subunit SecA (Escherichia coli (strain K12)) (UniProt P10408). Kind of test: Assay to Identify E. coli SecA ATPase Inhibitors. Type of test: functional. The following applies: 30 µM.
Test [2] concerns the target T1, Ubiquitin-activating enzyme e1, putative (Leishmania donovani (strain BPK282A1)) (UniProt E9BSI1).
T1 sequence (whole entry): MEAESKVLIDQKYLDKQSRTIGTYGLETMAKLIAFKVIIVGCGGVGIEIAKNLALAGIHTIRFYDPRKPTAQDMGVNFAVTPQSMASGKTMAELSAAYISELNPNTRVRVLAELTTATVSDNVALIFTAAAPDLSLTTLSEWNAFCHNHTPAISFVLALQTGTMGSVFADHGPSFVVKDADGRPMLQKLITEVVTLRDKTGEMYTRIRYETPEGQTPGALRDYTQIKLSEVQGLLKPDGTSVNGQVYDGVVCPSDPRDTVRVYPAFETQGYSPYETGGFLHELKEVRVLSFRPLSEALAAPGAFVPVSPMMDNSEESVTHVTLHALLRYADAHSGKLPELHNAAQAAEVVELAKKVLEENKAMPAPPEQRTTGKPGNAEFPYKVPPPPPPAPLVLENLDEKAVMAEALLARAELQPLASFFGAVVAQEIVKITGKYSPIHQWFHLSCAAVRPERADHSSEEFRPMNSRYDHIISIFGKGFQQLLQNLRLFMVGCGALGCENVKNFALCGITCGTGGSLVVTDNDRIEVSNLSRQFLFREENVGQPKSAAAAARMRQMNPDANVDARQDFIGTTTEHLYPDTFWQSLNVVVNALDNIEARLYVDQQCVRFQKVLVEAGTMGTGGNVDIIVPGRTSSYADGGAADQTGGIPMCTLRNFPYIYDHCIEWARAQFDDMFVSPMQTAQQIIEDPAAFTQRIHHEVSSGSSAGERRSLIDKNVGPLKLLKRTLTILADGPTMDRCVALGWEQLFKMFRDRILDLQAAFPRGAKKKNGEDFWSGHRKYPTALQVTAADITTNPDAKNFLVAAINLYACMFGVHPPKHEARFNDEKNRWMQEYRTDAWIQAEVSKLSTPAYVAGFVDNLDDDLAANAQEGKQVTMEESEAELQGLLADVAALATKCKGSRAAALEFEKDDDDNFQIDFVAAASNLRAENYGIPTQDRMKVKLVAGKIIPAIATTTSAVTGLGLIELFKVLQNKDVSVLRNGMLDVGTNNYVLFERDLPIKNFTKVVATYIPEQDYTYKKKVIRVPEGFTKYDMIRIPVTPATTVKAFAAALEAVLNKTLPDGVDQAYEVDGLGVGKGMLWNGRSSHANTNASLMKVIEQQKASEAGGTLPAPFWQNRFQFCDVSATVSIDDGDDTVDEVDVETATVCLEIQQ
Description: Leishmania donovani Ubiquitin Activating Enzyme (LdE1). Type of test: functional. The following applies: 30 µM.

The target of test [3] is AMP-activated protein kinase, AMPK (Homo sapiens) (UniProt P54646+O43741+P54619+Q9UGJ0+Q9Y478+Q13131+Q9UGI9). Description: AMP-dependent Kinase enzyme assay. An in vitro enzyme assay that detects ADP turnover that is directly proportional to AMPK activity. This uses naive AMPK that is activated during the assay with MK-8722. Type of test: functional. The following applies: 30 µM.

The target of test [4] is Sialic acid-binding Ig-like lectin 9 (Homo sapiens) (UniProt Q9Y336). Description: Hs-Siglec9 ALPHAscreen SOP 20170721. The following applies: 10 µM. (In general: In Alpha technology, singlet oxygen from a donor bead excites a nearby acceptor bead.)
Chain of Sialic acid-binding Ig-like lectin 9 (Homo sapiens) (Q9Y336 whole entry): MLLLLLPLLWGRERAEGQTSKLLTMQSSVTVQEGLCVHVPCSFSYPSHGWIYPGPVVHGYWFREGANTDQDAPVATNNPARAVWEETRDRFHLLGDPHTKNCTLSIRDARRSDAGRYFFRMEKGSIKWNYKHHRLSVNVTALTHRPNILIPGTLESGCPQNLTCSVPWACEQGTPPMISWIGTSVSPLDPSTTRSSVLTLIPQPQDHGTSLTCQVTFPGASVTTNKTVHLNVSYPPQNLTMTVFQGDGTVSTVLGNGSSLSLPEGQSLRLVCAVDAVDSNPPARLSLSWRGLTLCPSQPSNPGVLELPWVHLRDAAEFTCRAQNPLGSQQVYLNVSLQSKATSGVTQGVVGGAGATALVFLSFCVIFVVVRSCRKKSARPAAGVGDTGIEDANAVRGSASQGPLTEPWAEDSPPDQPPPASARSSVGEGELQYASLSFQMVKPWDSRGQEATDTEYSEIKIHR
The next test concerns Trypanosoma cruzi. Description: Trypanosoma cruzi phosphomannomutase and mannose-1-phosphate guanylyltransferase assay. Type of test: functional. The following applies: 10 µM.
Test [5] addresses T2, Arginase-2, mitochondrial (Homo sapiens) (UniProt P78540).
T2 sequence (whole entry): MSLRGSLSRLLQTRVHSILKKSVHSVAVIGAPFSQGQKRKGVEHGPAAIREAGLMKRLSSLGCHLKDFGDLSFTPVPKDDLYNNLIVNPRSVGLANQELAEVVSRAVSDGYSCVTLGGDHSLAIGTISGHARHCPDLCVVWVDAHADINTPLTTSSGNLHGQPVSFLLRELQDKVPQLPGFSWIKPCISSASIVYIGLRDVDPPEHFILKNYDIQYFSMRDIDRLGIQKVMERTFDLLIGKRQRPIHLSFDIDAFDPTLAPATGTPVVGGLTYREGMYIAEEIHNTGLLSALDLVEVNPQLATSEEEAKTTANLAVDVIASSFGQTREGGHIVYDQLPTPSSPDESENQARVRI
Description: in vitro enzyme assay to detect the production of urea directly proportional to the activity of Arginase II. Note: in the data most compounds retested in dose-response had high values. Format: functional. The following applies: 33.3 µM.

Test [6] addresses T3, Proteasome subunit beta (Trypanosoma cruzi) (UniProt O96673).
T3 sequence (whole entry): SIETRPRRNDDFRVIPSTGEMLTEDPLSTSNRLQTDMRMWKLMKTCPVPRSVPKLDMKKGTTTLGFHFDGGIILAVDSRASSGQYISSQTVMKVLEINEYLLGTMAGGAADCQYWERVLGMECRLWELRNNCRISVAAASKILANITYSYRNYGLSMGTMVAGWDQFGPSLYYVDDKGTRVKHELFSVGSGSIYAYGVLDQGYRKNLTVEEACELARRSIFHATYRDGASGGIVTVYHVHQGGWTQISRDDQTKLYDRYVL
Description: Trypanosoma cruzi proteasome chymotrypsin-like activity (TcProtChymo) assay. Note: in the data most compounds retested in dose-response had high values. Format: functional. The following applies: 9.37 µM.

Another test is filed under the species Homo sapiens. Kind of test: To identify inhibition of the IFN signalling (Jak-Stat) pathway via expression of an eGFP reporter gene under the control of an IFN-stimulated response element (ISRE) containing MxA promoter. Format: functional. The following applies: 30 µM. On the technique in general: Reporter assays use an easily measured gene product as a stand-in for the process of interest.

Test [7] concerns the target T4, Tyrosyl-tRNA synthetase, putative (Trypanosoma cruzi (strain CL Brener)) (UniProt Q4DSP6).
T4 sequence (whole entry): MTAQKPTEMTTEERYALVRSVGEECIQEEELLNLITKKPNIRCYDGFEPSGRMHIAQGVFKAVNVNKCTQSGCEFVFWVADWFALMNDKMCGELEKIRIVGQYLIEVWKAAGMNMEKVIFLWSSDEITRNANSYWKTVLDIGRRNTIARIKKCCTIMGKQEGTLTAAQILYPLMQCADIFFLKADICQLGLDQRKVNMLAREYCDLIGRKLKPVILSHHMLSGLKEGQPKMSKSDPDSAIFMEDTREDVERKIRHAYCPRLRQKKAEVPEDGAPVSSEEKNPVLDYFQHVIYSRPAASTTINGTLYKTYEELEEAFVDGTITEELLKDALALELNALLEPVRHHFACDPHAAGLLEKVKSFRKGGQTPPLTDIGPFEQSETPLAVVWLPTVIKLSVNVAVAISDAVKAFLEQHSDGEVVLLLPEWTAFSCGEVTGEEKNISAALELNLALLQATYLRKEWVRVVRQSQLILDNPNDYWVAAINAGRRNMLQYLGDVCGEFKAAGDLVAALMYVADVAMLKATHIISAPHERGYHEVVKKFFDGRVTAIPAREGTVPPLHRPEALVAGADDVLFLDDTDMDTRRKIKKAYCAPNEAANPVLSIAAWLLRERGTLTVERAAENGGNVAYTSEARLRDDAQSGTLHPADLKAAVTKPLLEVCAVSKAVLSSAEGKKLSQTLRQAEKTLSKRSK
Description: Trypanosoma cruzi tyrosyl tRNA synthetase (TcYRS) _High Tyrosine SOP. Note: in the data most compounds retested in dose-response had high values. The following applies: 30 µM. Type of test: functional.

Test [8] concerns the target T4, Tyrosyl-tRNA synthetase, putative (Trypanosoma cruzi (strain CL Brener)). Description: Trypanosoma cruzi tyrosyl tRNA synthetase (TcYRS) SOP. Format: functional. The following applies: 30 µM.
Test [9] concerns the target Chromo domain-containing protein 1 (Saccharomyces cerevisiae (strain ATCC 204508 / S288c) (Baker's yeast)) (UniProt P32657). Description: ScCHD-1 Enzyme Inhibition Assay. Note: in the data most compounds retested in dose-response had high values. The following applies: 30 µM. Format: functional.

Chain of Chromo domain-containing protein 1 (Saccharomyces cerevisiae (strain ATCC 204508 / S288c) (Baker's yeast)) (P32657 whole entry, the tested form may be a part): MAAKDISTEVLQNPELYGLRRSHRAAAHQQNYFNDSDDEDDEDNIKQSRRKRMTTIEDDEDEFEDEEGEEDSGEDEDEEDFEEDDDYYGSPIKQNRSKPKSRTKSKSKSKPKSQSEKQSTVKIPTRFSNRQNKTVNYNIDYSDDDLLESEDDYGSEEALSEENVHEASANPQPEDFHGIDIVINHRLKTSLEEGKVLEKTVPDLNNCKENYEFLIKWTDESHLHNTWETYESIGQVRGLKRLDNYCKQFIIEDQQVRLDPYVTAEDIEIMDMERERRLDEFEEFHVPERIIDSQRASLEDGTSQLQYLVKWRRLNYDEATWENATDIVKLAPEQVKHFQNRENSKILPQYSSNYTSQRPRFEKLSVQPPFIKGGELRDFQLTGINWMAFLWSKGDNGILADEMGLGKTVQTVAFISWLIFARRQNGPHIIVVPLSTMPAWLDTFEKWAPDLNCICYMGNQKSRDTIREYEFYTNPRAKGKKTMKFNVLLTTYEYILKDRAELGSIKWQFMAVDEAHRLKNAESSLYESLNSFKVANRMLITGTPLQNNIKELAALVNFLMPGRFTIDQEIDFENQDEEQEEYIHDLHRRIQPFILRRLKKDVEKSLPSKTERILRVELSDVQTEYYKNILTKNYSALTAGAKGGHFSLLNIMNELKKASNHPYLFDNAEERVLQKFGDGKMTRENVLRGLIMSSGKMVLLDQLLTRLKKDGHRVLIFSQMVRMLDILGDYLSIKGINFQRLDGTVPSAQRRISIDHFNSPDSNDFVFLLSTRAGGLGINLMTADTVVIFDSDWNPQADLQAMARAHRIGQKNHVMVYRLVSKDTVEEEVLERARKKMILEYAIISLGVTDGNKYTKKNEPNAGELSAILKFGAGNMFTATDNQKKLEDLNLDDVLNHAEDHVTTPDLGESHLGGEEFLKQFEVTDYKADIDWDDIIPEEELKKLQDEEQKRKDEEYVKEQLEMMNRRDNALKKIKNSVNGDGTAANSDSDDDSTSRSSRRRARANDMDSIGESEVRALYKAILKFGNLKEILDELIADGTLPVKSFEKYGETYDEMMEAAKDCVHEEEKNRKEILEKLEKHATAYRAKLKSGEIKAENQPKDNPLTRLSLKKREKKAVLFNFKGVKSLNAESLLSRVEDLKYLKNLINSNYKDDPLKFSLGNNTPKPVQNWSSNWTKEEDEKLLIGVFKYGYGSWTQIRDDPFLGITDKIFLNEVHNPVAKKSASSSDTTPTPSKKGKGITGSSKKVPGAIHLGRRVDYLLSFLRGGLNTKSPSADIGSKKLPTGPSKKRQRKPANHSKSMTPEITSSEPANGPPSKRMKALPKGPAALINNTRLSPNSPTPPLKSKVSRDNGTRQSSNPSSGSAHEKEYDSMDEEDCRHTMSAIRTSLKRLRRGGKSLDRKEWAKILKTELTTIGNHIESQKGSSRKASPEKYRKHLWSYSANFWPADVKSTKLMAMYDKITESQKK
Chain of Protein translocase subunit SecA (Escherichia coli (strain K12)) (P10408 whole entry): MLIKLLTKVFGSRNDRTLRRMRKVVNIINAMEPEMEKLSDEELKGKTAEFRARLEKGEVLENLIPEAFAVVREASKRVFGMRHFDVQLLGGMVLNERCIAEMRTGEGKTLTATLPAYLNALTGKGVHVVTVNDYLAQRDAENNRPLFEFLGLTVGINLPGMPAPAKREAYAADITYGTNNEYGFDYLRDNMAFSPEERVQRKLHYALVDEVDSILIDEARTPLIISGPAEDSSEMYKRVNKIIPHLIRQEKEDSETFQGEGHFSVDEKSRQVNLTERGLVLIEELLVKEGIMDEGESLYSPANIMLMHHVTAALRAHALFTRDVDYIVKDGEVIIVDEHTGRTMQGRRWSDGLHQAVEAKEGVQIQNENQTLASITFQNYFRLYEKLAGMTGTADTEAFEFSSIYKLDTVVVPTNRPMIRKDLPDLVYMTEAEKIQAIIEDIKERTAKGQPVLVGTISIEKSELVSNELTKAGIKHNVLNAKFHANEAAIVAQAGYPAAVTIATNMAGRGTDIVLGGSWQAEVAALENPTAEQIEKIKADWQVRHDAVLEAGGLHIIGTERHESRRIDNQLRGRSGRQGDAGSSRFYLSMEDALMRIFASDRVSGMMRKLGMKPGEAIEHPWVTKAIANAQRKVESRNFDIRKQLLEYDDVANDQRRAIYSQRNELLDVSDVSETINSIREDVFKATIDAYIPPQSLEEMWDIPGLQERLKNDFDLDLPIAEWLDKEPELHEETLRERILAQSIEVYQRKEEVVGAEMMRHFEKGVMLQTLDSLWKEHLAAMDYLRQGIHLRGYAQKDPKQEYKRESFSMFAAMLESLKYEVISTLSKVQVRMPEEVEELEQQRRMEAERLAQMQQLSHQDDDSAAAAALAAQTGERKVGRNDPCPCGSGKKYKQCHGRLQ

Regarding `O=C(NCC1CC1)C1CSCN1S(=O)(=O)c1cccc(F)c1` (stereo not drawn), the Percent Effect in [1] was -1.87%; in test [2], 8.22%; in [3], -0.192%; in test [4], -1.84%; in the test on Trypanosoma cruzi, 2.94%; in test [5] it was -0.455%. For the same molecule, the Percent Effect in [6] was 25%; in the test listed under Homo sapiens it was -0.563%; in [7], 4.3%; in test [8], 12.5%; in test [9], -3.76%.

Turning to `CC(c1ccc(Cl)cc1)N1CCN(CCS(C)(=O)=O)CC1` (stereo not drawn), the Percent Effect in [1] is -3.62%; in [2] it was 5.41%; in test [3], 0.609%; in test [4], 6.25%; in the test on Trypanosoma cruzi, -0.579%; in [5] it was 3.81%. The Percent Effect in [6] was 14%; in the test filed under Homo sapiens, 10.3%; in test [7], 3.7%; in test [8] it was 14.6%; in test [9], -5.14%.

As to `Cc1n[nH]c(C(=O)NCc2ccnc(OCC(F)(F)F)c2)c1Br`, the Percent Effect in test [1] is -4.7%; in test [2] it was 23.7%; in [3], -2.47%; in test [4], 1.14%; with Trypanosoma cruzi, 8.08%; in test [5], -0.383%. The Percent Effect was 18.4% in test [6]; 5.22% in the test filed under Homo sapiens; 6.37% in test [7]; 24.4% in test [8]; -11.1% in test [9].

As for `CC(C)c1nn(C)c(N(C)C)c1CNCc1cccc(CN(C)C)c1`, the Percent Effect in test [1] was -1.46%; in [2] it was 18.4%; in [3], -8.3%; in test [4], 3.17%; in the test with Trypanosoma cruzi, -7.94%; in [5], 3.6%. The Percent Effect in test [6] was 3.81%; in the test listed under Homo sapiens, 2.21%; in test [7], 8.37%; in test [8], 18.5%; in test [9] it was -4.8%.

As to `COc1ccc(C2CCCN2C(=O)c2csc(NC(C)=O)n2)cc1` (stereo not drawn), the Percent Effect in test [1] was -5.5%; in [2] it was 18.2%; in test [3], 41.8%; in test [4] it was -5.49%; in the test with Trypanosoma cruzi, -3.37%; in test [5] it was 2.85%. The Percent Effect in test [6] was 4.56%; in the test listed under Homo sapiens, 17.3%; in test [7], 6.8%; in test [8], 12.2%; in [9] it was -8.21%.

Consider `COCC1COCCC12CCN(C(=O)CCOc1ccccc1)CC2` (stereo not drawn), for which the Percent Effect in [1] is -3.35%; in test [2], 2.7%; in [3] it was 0.684%; in test [4] it was -3.94%; with Trypanosoma cruzi, 8.2%; in [5] it was -2.5%. In addition, the Percent Effect in test [6] was 6%; in the test filed under Homo sapiens it was -0.428%; in test [7], 8.91%; in test [8] it was 6.1%; in test [9], 1.14%.

For `CC(Cn1ccnc1)NC(=O)NCCc1ccc2c(c1)OCCO2` (stereo not drawn), the Percent Effect in [1] was -3.57%; in [2], 18.2%; in test [3] it was -10.2%; in [4] it was -0.77%; with Trypanosoma cruzi it was -10.1%; in test [5], 0.712%. Further, the Percent Effect in test [6] was 15.7%; in the test listed under Homo sapiens, 31.7%; in [7], 4.85%; in test [8] it was 2.44%; in [9] it was -8.39%.

On to `O=C(C[C@@H]1COC[C@H]2CN(Cc3ccc(F)cc3)C[C@@H]12)N1CCCCO1`, for which the Percent Effect in test [1] was -4.42%; in test [2] it was 6.67%; in [3], 4.91%; in test [4] it was 6.17%; in the test on Trypanosoma cruzi, -2.36%; in [5] it was -0.176%. Further, the Percent Effect is 16.1% in test [6]; 19% in the test filed under Homo sapiens; 2.12% in test [7]; 7.69% in test [8]; -5.03% in test [9].

The values above are taken from ChEMBL document CHEMBL3988442, “University of Dundee, Small-Polar-MMV Screening Library” (2021).
